# Measured values taken from the supplement of paper PMC11417369.
# ± gives the standard deviation of the averaged measurements. The full ranking holds about 25,000 sequences; the median of “ln(normalized median fluorescence intensity)” is about 8.6, and the highest 2% start at about 10. The list comes from a sample in which the highest values are over-represented; it also holds similar and randomly drawn sequences.
# Test system: PfAP2-EXP AP2 domain (GST-tagged)
# Assay: gcPBM binding intensity (ln(normalized median fluorescence intensity)); higher = stronger DNA binding
# How it was run: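 An Agilent 4 × 180k array carrying primer-extended double-stranded 36-bp intergenic genomic probes and negative controls received GST-tagged P. falciparum DNA-binding domains expressed in E. coli, about 25 μg on average, for 1 h. The binding buffer contained 1× PBS, 1% milk, 0.2 mg/ml BSA, 0.5% salmon testes DNA and 0.03% Triton X-100. Binding intensity is the top Masliner-normalised natural-log median intensity across replicate spots of either probe orientation, read after Alexa488 anti-GST antibody staining and a 488 nm scan.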
row,Sequence,gcPBM binding intensity (ln)
1,AAAATACCCGGACACACACACATATATATATATATT [CACACA_site6137],8.83 ± 0.31
2,ATAAAATTATATTTTGCATGCAGGCCTTTTTCTTAA [TGCATGCA_site1030],9.94 ± 0.14
3,AATTATATACATAAGTGTACATAATATATAAACATA [XGTACX_site793],8.31 ± 0.28
4,TTTTTTTTTTTTAATACACACATATATATATTTATT [CACACA_site3994],8.38 ± 0.42
5,ACATTTATTTTGAATGGTACACTATTATTATGAAAT [XGTACX_site4384],8.36 ± 0.38
6,ATATAATATTTCATGTGGACACATTTTATGATTGTA [XGTACX_site8770],8.74 ± 0.38
7,AAAAAAAAAAAAAATTCACACACATATAAAAAATTA [CACACA_site8140],8.31 ± 0.47
8,GGCATACACGAACACACACACACACGCACATATATA [CACACA_site6426],8.96 ± 0.52
9,AAAAAAAAAAAAAAAAAAAAAAAAATATATATATAT [CACACA_negctrl_site436],10 ± 0.31
10,ATGAATATATATATTTGTACATATGTATATATATAT [XGTACX_site7527],9.71 ± 0.15
11,TAAGTTTTGTTCTTTTGTACATATAAGTATAGATCG [XGTACX_site4735],8.48 ± 0.33
12,TAAATAAGTATTACTAGTACACACAAGTTGTTAATC [XGTACX_site7074],8.57 ± 0.28
13,ATAACACAAAATTGTTGTACACGTGTTAATAAGTGA [XGTACX_site4452],9.12 ± 0.33
14,AAAACAGACAAACACACACACACATATATATATATA [CACACA_site3393],10.1 ± 0.49
15,CAAGAAAATTGACACACACACATATTTATATTTATA [CACACA_site7766],8.36 ± 0.48
16,CATATAAAAAGACACACACACACATATATATATATA [CACACA_site940],10.3 ± 0.18
17,GGGGAAAAAAAAAAAGGAAAAAGAAAAAAAAAAAAA [GTGCAC_negctrl_site489],8.38 ± 0.39
18,CACTTAACACAAGAGTGTACACATATATATATATAT [XGTACX_site686],10.1 ± 0.53
19,TAAAAAATAAATATATGTACATATTTATTTTTTTTT [XGTACX_site850],8.21 ± 0.35
20,ACTTCCTATATTTATGCATGCATTTTATTAAAAAAT [TGCATGCA_site747],9.92 ± 0.16
21,TACATTTTTATTTTTACACACATATATATATATATA [CACACA_site1021],10.1 ± 0.31
22,AAAAATATAACCGTTACACACAAAATAATATGAGAA [CACACA_site3773],8.72 ± 0.43
23,AATATTTTCTGTAATACTTCTTTTCAATTTATTTCG [CACACA_negctrl_site1390],8.76 ± 0.45

row,Sequence,gcPBM binding intensity (ln)
1,TATATATATATGTATACACACATATGTATGTTATGT [CACACA_site4053],9.65 ± 0.28
2,ATTTATCTATAATATACACACATATAACAGACATAT [CACACA_site6469],8.52 ± 0.33
3,AAATTGTGTTCATCAGCACACACAACATCATGTAAT [CACACA_site8556],8.51 ± 0.41
4,AATATAAGAATATATACACACATAAATACATACATA [CACACA_site4128],8.6 ± 0.31
5,ATATATATAAATATATGTACATAAATATATTTGTAA [XGTACX_site6715],8.47 ± 0.42
6,TGTATGTATAATTGAGTGCACAGAAAAAAAAAAGAA,9.6 ± 0.17
7,AAAAATAAAATAAAGAAGGAAAATAAAAAAATAAGG [CACACA_negctrl_site1811],8.79 ± 0.44
8,TTTTGTTGCTCTTTTTTTTTTTTTTTTAACTGTATG [CACACA_negctrl_site1072],8.57 ± 0.43
9,TTTTTATTTGGTTGTGTACACATATATATATATATA [CACACA_site5844],10.2 ± 0.3
10,AAAAAAAACGGACACACACACATACCCATACATACA [CACACA_site5574],8.78 ± 0.49
11,TTGTTTCCTTAATATTCACACACATATATATAATAT [CACACA_site8553],8.89 ± 0.48
12,ATTTTCATGATAAAGGTGCAATTATTTTTATAAGAA,8.74 ± 0.13
13,CACACCCACAAAAACACACACAAAGGTGTTCTTATA [CACACA_site1293],9.43 ± 0.64
14,TTTTTTTGCTCTTTTTATATATATATATATATATAT [GTGCAC_negctrl_site70],10.2 ± 0.46
15,TAAATATAAACACAAACACACACATATATATATATA [CACACA_site7978],10.1 ± 0.42
16,ATATATATATATATAGTGCAAATATCTTCTTTATAA,10.3 ± 0.3
17,AAAAAAGAAAAAAAGTGTACAATATTTATTACATAT [XGTACX_site2277],8.08 ± 0.028
18,ACGGAAAAAGAAAAGGTGCATATGGACACAATATAT,9.35 ± 0.17
19,TTTTTTTTTTTTTTGGGTACATAATAATAACAAGTG [XGTACX_site1034],8.28 ± 0.32
20,ATAAATATATTTAAATGTACATAATATATATATATA [XGTACX_site5137],9.96 ± 0.18
21,CCATATACAACCATACGTACATATATATATATATAT [XGTACX_site8193],10.2 ± 0.2
22,AAAAAAAAAATACATACACACACACCCACCCATATA [CACACA_site9187],9.14 ± 0.54
